The source of these data is PubChem BioAssay (Tox21).

Values joined by “and” are separate entries in the source; they are usually repeats but may differ in a detail not shown here. Equal values may be shown once. Results filed as inconclusive are left out. A call without a number means that no potency is given here. Some structures have more than one record in an assay (separate samples or runs), and their calls can disagree. Active and inactive are the calls of the source. Unless noted, calls follow the shape of the dose curve; as a rule, active = well fitted cell-killing curve with a large enough effect in the repeat runs (not every such curve was filed as active); inconclusive = weak or mixed curves, or effect the other way; inactive = no such curve, though single readings can be large or run the other way.
Potency is read from the fitted curve at half-maximal effect.

The nature of the first assay: qHTS assay to identify small molecule antagonists of the estrogen related receptor signaling pathway with the pleiotropic PPARgamma coactivator (PGC) from Tox21 10K library - cell viability counter screen (AID 1224840). Also: nearly all actives have a fitted effect of over 40% in size. Particulars: PGC/ERR reporter cells viability, CellTiter-Fluor, 17.5 h; series mostly up to 92.4 µM. Put shortly: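 Seeded PGC/ERR cells (2,000/well, 6 h, 37 C/5% CO2) get compound by pin tool; 17.5 h incubation at 37 C; CellTiter-Fluor added, 30 min, fluorescence measured.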
On the technique in general: qHTS replaces the single test concentration by a dilution series.
`COc1ccc2nc(N)sc2c1`: the Potency result is “inactive”.

Consider `C[C@]12C=CC(=O)C=C1CC[C@H]1[C@@H]3C[C@@H](O)[C@](O)(C(=O)CO)[C@@]3(C)C[C@H](O)[C@@]12F`, for which the Potency entry was “inactive”.

In the case of `C[N+](C)(C)CCO`, the Potency entry is “inactive”. `c1ccc2c(c1)ccc1ncccc12`: the Potency entry is “inactive”. Same read-out and setting: as for `Cc1ccc2c(c1)C(=O)OC2=O`, the entry is “inactive”; as for `c1ccc2cc3ccccc3cc2c1`, “inactive”; as for `O=Cc1ccccc1C=O`, “inactive”. For `CNC[C@H](O)c1ccc(O)c(O)c1`, the Potency entry was “inactive”. As to `C=CCOC(=O)C(=C)C`, the Potency entry was “inactive”. As for `C=C1C[C@H]2[C@@H]3C=C(C)C4=CC(=O)CC[C@]4(C)[C@H]3CC[C@]2(C)[C@@]1(OC(C)=O)C(C)=O`, the Potency entry was “inactive”.

With `CCCCCC1C(=O)CCC1CC(=O)OC` (stereo not given), the Potency result was “inactive”.

Consider `CC(=O)O[C@]1(C(C)=O)CC[C@H]2[C@@H]3C=C(Cl)C4=CC(=O)CC[C@]4(C)[C@H]3CC[C@@]21C`, for which the Potency result was “inactive”. The same measure, in the same setting: the same measure for `CC(=O)Nc1ccc2c(c1)Cc1cc(NC(C)=O)ccc1-2`: “inactive”; for `Nc1ccc2c(c1)C(=O)c1ccccc1C2=O`: “inactive”. The same measure, in the same setting: as for `O=C(O)c1cc(=O)[nH]c(=O)[nH]1`, the entry is “inactive”; as for `C[C@]12CC[C@@H]3c4ccc(O)cc4CC[C@H]3[C@@H]1CC[C@H]2O`, “inactive”; as for `IC(I)I`, “inactive”.

Consider `O=C1OC2(c3ccccc31)c1cc(I)c(O)c(I)c1Oc1c2cc(I)c(O)c1I`, for which the Potency was 13.7 µM (active) and 19.6 µM (active) and 16.6 µM (active). On to `Oc1c(Cl)ccc(Cl)c1Cl`, for which the Potency entry was “inactive”. Same read-out and setting: the same measure for `Nc1cc(Cl)c(N)c(Cl)c1`: “inactive”; for `OC[C@@H](O)[C@@H](O[C@@H]1O[C@H](CO)[C@H](O)[C@H](O)[C@H]1O)[C@H](O)[C@@H](O)CO`: “inactive”; for `C[C@]12CC[C@@H]3c4ccc(O)cc4CC[C@H]3[C@@H]1CC[C@@H]2O`: “inactive”. Take `C=CC(C)(O)CCC=C(C)C` (stereo not given): the Potency entry was “inactive”.

As to `C=C[C@@]1(C)CC(=O)[C@]2(O)[C@@]3(C)[C@@H](O)CCC(C)(C)[C@@H]3[C@H](O)[C@H](OC(C)=O)[C@@]2(C)O1`, the Potency result is “inactive”. On the same count and under the same terms, as for `c1ccc2c(c1)ccc1cc3c(ccc4ccccc43)cc12`, the entry is “inactive”. For the compound `C=C[Si](OCCOC)(OCCOC)OCCOC`, the Potency result is “inactive”. On the same count and under the same terms, as for `C=CCNCC=C`, the entry is “inactive”.

With `c1ccc2c(c1)[nH]c1ccccc12`, the Potency entry is “inactive”. Same read-out and setting: as for `Clc1ccc(Sc2cc(Cl)c(Cl)cc2Cl)cc1`, the entry is “inactive”. Take `CC(=O)OC(C)C`: the Potency entry was “inactive”. On the same count and under the same terms, the same measure for `O=C(O)CCCCCCCCCCCC(=O)O`: “inactive”; for `[O-]/[N+](=N\O)c1ccccc1`: “inactive”; for `NC[C@H](O)c1ccc(O)c(O)c1`: “inactive”. As for `COc1ccc(-c2coc3cc(O)cc(O)c3c2=O)cc1`, the Potency result was “inactive”. On the same count and under the same terms, as for `OC[C@H]1O[C@@H]2O[C@H]3[C@H](O)[C@@H](O)[C@@H](O[C@H]4[C@H](O)[C@@H](O)[C@@H](O[C@H]5[C@H](O)[C@@H](O)[C@@H](O[C@H]6[C@H](O)[C@@H](O)[C@@H](O[C@H]7[C@H](O)[C@@H](O)[C@@H](O[C@H]1[C@H](O)[C@H]2O)O[C@@H]7CO)O[C@@H]6CO)O[C@@H]5CO)O[C@@H]4CO)O[C@@H]3CO`, the entry is “inactive”; as for `CC(C)[N+](C)(CCOC(=O)C1c2ccccc2Oc2ccccc21)C(C)C`, “inactive”.

The nature of a further assay: qHTS assay to identify small molecule antagonists of the estrogen related receptor signaling pathway with the pleiotropic PPARgamma coactivator (PGC) from Tox21 10K library (AID 1224841; call rule not given here; also: actives are mostly falling curves and most rising ones were filed inactive; nearly all actives have a fitted effect of over 50% in size). Particulars: PGC/ERR reporter cell line, ONE-Glo luciferase, 18 h; series mostly up to 92.4 µM. Put shortly:
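Test chemicals dissolved in DMSO were applied to pre-incubated (6 h) PGC/ERR cells at 2,000 cells/well for an 18 h, 37 C treatment; reporter luminescence was then read using One-Glo.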
On to `C[C@]12C=CC(=O)C=C1CC[C@H]1[C@@H]3C[C@@H](O)[C@](O)(C(=O)CO)[C@@]3(C)C[C@H](O)[C@@]12F`, for which the Potency result is “inactive”. Still for that read-out and setting: the same measure for `c1ccc2c(c1)ccc1ncccc12`: “inactive”; for `c1ccc2cc3ccccc3cc2c1`: “inactive”; for `CNC[C@H](O)c1ccc(O)c(O)c1`: “inactive”. Still for that read-out and setting: as for `C=CCOC(=O)C(=C)C`, the entry is “inactive”. The same measure, in the same setting: the same measure for `C=C1C[C@H]2[C@@H]3C=C(C)C4=CC(=O)CC[C@]4(C)[C@H]3CC[C@]2(C)[C@@]1(OC(C)=O)C(C)=O`: 31.3 µM (active); for `CCCCCC1C(=O)CCC1CC(=O)OC` (stereo not given): “inactive”; for `O=C(O)c1cc(=O)[nH]c(=O)[nH]1`: “inactive”. Consider `C[C@]12CC[C@@H]3c4ccc(O)cc4CC[C@H]3[C@@H]1CC[C@H]2O`, for which the Potency entry is “inactive”. With `IC(I)I`, the Potency was 48.5 µM (active) and inactive. The same measure, in the same setting: as for `O=C1OC2(c3ccccc31)c1cc(I)c(O)c(I)c1Oc1c2cc(I)c(O)c1I`, the figure is 15.4 µM (active) and 15.5 µM (active). With `Oc1c(Cl)ccc(Cl)c1Cl`, the Potency result was “inactive”. Consider `OC[C@@H](O)[C@@H](O[C@@H]1O[C@H](CO)[C@H](O)[C@H](O)[C@H]1O)[C@H](O)[C@@H](O)CO`, for which the Potency entry is “inactive”. The same measure, in the same setting: the same measure for `C1CN(SSN2CCOCC2)CCO1`: 53.9 µM (active); for `O=C(O)CCCCCCCCCCCC(=O)O`: 60.1 µM (active) and inactive; for `Nc1ccc2c(O)cc(S(=O)(=O)O)cc2c1`: 15.4 µM (active).

The nature of another assay: qHTS assay to identify small molecule agonists of the estrogen related receptor signaling pathway with the pleiotropic PPARgamma coactivator (PGC) from Tox21 10K library (AID 1224842; active = well fitted activation curve with a large enough effect in the repeat runs; also: nearly all actives have a fitted effect of over 15% in size). The settings on record: PGC/ERR reporter cell line, luciferase ONE-Glo, 18 h; series mostly up to 92.4 µM. Put shortly:
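PGC/ERR reporter cells (NTP line) were seeded 2,000 per well, rested 6 h at 37 C/5% CO2, then pin-dosed with compounds in DMSO for 18 h at 37 C; luciferase read by One-Glo luminescence after 30 min at room temperature.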
For `C[C@]12C=CC(=O)C=C1CC[C@H]1[C@@H]3C[C@@H](O)[C@](O)(C(=O)CO)[C@@]3(C)C[C@H](O)[C@@]12F`, the Potency entry is “inactive”. Same read-out and setting: as for `c1ccc2c(c1)ccc1ncccc12`, the entry is “inactive”; as for `c1ccc2cc3ccccc3cc2c1`, “inactive”. Still for that read-out and setting: as for `CNC[C@H](O)c1ccc(O)c(O)c1`, the figure is 1.54 µM (active) and 1.16 µM (active); as for `C=CCOC(=O)C(=C)C`, “inactive”.

For the compound `C=C1C[C@H]2[C@@H]3C=C(C)C4=CC(=O)CC[C@]4(C)[C@H]3CC[C@]2(C)[C@@]1(OC(C)=O)C(C)=O`, the Potency entry is “inactive”.

`CCCCCC1C(=O)CCC1CC(=O)OC` (stereo not given): the Potency entry is “inactive”. Still for that read-out and setting: as for `O=C(O)c1cc(=O)[nH]c(=O)[nH]1`, the entry is “inactive”; as for `C[C@]12CC[C@@H]3c4ccc(O)cc4CC[C@H]3[C@@H]1CC[C@H]2O`, “inactive”; as for `IC(I)I`, “inactive”. Regarding `O=C1OC2(c3ccccc31)c1cc(I)c(O)c(I)c1Oc1c2cc(I)c(O)c1I`, the Potency entry was “inactive”. With `Oc1c(Cl)ccc(Cl)c1Cl`, the Potency result is “inactive”. Still for that read-out and setting: the same measure for `OC[C@@H](O)[C@@H](O[C@@H]1O[C@H](CO)[C@H](O)[C@H](O)[C@H]1O)[C@H](O)[C@@H](O)CO`: “inactive”; for `C[C@]12CC[C@@H]3c4ccc(O)cc4CC[C@H]3[C@@H]1CC[C@@H]2O`: “inactive”; for `C1CN(SSN2CCOCC2)CCO1`: “inactive”. On the same count and under the same terms, as for `O=C(O)CCCCCCCCCCCC(=O)O`, the entry is “inactive”; as for `[O-]/[N+](=N\O)c1ccccc1`, “inactive”; as for `Nc1ccc2c(O)cc(S(=O)(=O)O)cc2c1`, “inactive”.
